# ChEMBL document CHEMBL1961873, “Compounds: GSK PKIS; Assays: Nanosyn kinase panel” (2012)
# What was measured:
# [1] = target: T1, Serine/threonine-protein kinase D2 (Homo sapiens) (UniProt Q9BZL6); details: at 1 µM;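 further: mean value of PRKD2 inhibition, from the GSK PKIS screening panel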
# T1 sequence (whole entry): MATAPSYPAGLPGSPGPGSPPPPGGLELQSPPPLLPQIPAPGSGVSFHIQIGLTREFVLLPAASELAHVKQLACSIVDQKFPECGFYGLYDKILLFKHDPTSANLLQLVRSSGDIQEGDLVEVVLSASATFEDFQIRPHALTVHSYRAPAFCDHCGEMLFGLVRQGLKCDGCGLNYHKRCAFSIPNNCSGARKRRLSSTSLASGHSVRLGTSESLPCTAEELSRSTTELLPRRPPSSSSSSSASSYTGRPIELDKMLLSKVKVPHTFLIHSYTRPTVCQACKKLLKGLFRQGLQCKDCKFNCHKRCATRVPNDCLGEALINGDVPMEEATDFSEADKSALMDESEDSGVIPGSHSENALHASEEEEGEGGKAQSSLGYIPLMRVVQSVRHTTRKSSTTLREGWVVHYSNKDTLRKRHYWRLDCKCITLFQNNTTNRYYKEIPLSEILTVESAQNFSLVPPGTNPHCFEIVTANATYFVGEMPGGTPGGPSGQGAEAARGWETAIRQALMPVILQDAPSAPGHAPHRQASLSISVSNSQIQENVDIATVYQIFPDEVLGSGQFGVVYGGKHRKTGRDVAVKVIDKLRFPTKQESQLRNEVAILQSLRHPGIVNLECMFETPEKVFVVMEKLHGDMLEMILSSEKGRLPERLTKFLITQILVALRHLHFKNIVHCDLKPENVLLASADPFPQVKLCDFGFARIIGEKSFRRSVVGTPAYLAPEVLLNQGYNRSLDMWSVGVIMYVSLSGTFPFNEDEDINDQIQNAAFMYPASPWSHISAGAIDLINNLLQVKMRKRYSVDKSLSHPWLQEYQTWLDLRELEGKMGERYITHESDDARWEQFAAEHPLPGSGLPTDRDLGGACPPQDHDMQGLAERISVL
# [2] = target: T2, Serine/threonine-protein kinase D3 (Homo sapiens) (UniProt O94806); details: at 0.1 µM
# T2 sequence (whole entry): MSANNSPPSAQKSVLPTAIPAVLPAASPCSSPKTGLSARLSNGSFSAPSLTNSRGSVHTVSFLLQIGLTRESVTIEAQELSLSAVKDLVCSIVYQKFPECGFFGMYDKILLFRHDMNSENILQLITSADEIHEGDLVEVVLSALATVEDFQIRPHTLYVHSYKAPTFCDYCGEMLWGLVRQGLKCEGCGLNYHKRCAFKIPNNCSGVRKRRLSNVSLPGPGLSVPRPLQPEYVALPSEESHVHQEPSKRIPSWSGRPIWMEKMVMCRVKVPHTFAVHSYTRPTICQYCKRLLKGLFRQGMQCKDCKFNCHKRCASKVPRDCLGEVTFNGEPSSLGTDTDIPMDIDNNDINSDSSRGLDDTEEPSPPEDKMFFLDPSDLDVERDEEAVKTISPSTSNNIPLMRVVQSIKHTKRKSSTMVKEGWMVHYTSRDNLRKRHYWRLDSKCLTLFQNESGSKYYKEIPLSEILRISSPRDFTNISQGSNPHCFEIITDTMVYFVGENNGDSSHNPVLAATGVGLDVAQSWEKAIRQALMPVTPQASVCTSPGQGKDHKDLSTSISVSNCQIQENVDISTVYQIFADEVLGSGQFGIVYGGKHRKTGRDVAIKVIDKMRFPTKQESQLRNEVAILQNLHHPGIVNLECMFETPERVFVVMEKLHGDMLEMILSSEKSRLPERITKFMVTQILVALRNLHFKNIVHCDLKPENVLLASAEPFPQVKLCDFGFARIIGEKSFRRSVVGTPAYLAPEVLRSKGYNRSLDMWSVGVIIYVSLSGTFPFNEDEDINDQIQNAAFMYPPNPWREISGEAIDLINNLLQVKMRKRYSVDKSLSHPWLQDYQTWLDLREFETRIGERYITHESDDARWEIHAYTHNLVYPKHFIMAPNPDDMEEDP
# [3] = target: T2, Serine/threonine-protein kinase D3 (Homo sapiens); details: at 1 µM
# [4] = target: T3, cGMP-dependent protein kinase 1 (Homo sapiens) (UniProt Q13976); details: at 0.1 µM
# T3 sequence (whole entry): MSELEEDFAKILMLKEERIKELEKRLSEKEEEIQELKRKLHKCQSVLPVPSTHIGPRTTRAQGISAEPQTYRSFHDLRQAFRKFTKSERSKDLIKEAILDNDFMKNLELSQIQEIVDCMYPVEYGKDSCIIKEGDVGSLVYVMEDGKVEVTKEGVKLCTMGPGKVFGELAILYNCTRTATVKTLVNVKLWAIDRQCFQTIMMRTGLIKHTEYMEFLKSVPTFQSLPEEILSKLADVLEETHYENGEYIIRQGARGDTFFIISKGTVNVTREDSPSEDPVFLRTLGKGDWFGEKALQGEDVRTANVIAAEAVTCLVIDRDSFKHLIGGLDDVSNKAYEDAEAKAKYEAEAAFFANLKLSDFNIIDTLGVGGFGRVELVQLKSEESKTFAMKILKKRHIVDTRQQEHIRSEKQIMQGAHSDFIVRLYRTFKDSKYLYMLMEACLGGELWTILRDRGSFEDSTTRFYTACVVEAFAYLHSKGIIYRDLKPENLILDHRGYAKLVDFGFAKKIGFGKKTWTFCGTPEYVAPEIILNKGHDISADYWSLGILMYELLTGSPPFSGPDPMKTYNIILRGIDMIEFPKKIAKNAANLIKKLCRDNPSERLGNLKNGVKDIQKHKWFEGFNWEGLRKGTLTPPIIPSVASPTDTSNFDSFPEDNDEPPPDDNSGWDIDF
# [5] = target: T3, cGMP-dependent protein kinase 1 (Homo sapiens); details: at 1 µM
# [6] = target: T4, cGMP-dependent protein kinase 2 (Homo sapiens) (UniProt Q13237); details: at 0.1 µM
# T4 sequence (whole entry): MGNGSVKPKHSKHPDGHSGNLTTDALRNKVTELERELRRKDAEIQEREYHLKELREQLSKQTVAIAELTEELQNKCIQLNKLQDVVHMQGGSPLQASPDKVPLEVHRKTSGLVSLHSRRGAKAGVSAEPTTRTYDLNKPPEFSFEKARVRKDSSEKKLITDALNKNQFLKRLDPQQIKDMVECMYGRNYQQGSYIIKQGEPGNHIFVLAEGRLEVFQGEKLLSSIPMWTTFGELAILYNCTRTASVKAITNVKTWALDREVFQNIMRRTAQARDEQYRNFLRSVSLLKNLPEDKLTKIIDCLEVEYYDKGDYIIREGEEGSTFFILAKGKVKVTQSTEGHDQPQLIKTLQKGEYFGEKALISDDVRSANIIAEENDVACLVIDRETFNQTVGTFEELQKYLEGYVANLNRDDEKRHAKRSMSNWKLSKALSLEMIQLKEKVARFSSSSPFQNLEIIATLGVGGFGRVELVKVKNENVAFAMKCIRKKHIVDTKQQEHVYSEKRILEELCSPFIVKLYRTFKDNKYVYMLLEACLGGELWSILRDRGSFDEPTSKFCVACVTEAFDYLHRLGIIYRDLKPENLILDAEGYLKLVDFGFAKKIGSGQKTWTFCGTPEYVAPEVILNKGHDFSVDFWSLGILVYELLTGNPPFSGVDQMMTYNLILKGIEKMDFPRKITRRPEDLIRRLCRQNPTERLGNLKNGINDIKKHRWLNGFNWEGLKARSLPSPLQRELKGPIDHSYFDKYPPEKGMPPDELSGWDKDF
# [7] = target: T4, cGMP-dependent protein kinase 2 (Homo sapiens); details: at 1 µM
# [8] = target: T5, cAMP-dependent protein kinase catalytic subunit PRKX (Homo sapiens) (UniProt P51817); details: at 0.1 µM
# T5 sequence (whole entry): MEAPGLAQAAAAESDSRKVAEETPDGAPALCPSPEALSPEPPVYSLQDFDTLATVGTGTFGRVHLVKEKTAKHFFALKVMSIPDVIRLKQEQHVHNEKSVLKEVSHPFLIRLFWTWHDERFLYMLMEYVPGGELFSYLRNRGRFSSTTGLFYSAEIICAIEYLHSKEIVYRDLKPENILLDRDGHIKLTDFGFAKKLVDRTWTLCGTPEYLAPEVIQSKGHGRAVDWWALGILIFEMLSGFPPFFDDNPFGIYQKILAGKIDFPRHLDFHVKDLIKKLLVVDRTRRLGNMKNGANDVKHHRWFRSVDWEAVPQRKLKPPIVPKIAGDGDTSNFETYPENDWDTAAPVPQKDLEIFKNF
# [9] = target: T5, cAMP-dependent protein kinase catalytic subunit PRKX (Homo sapiens); details: at 1 µM
# [10] = target: Rho-associated protein kinase 1 (Homo sapiens) (UniProt Q13464); details: at 0.1 µM;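 further: values are mean percent inhibition of ROCK1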
# Chain of Rho-associated protein kinase 1 (Homo sapiens) (Q13464 2-1354 limits assumed): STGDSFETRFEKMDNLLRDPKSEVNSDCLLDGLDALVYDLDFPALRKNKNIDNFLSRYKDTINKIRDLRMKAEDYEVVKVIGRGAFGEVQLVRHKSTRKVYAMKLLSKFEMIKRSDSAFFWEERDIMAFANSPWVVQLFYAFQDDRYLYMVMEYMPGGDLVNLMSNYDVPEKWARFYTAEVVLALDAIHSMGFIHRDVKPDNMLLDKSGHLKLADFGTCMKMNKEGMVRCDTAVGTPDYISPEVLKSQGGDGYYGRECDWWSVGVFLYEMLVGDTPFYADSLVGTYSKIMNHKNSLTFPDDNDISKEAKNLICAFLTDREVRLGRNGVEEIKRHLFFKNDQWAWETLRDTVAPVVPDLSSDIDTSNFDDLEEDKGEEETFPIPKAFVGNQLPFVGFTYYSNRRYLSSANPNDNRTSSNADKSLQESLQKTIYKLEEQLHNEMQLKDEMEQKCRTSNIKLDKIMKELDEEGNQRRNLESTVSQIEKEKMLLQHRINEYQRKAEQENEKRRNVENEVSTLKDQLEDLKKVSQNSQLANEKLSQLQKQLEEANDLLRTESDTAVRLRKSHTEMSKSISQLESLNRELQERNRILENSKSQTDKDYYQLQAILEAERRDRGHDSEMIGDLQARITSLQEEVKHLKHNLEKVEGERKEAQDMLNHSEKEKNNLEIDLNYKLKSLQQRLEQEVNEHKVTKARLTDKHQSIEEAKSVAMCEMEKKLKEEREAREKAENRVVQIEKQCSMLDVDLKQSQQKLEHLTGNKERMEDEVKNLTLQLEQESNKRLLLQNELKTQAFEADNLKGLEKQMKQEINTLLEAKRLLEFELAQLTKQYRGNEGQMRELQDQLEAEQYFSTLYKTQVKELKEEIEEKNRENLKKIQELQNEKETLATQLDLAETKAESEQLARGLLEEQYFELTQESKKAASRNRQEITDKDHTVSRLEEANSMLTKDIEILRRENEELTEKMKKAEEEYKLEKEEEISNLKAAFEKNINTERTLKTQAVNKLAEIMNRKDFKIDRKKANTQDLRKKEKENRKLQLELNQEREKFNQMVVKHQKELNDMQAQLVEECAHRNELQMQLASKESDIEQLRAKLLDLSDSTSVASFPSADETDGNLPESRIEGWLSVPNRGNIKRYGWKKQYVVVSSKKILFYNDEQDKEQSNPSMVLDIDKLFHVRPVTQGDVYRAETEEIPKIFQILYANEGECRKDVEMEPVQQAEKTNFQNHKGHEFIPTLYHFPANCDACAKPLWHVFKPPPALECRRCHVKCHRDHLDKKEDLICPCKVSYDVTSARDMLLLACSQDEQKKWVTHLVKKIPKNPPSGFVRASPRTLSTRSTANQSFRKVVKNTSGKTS
SMILES,inhibition [1],inhibition [2],inhibition [3],inhibition [4],inhibition [5],inhibition [6],inhibition [7],inhibition [8],inhibition [9],inhibition [10]
N#Cc1c(NC(=O)c2ccccc2F)sc2c1CCCC2,1.58%,-2.11%,-0.58%,-2.04%,-0.46%,-1.17%,-0.91%,-0.74%,-0.83%,-0.67%
CN(C)c1cc2c(Nc3ccc4c(cnn4Cc4ccccc4)c3)ncnc2cn1,4.01%,3.24%,4.21%,0.2%,4.15%,2.57%,2.77%,1.48%,0.84%,0.25%
c1ccc(Cc2nc3ccc(Nc4ncnc5ccccc45)cc3[nH]2)cc1,4.57%,3.17%,5.52%,1.14%,4.46%,1.61%,6.41%,0.98%,1.89%,0.25%
COc1cccc(-n2ncc3c(N/N=C/c4ccc(S(C)(=O)=O)cc4)ncnc32)c1,-2.8%,-6.98%,-2.38%,1.11%,1.69%,1.59%,1.79%,1.68%,1.61%,0.21%
CN(c1ccc(NC(=O)Nc2ccc(OC(F)(F)F)cc2)cc1)c1ccnc(Nc2cccc(S(N)(=O)=O)c2)n1,3.78%,3.1%,3.42%,-0.15%,0.56%,0.76%,-0.82%,0.6%,0%,-0.35%
Nc1ccc(C#Cc2cncnc2Nc2ccc(OCc3cccc(F)c3)c(Cl)c2)cc1,2.21%,2.59%,2.64%,3.04%,1.31%,2.28%,0.99%,1.33%,1.72%,0.74%
CCS(=O)(=O)c1ccc(OC)c(Nc2ncc(-c3cccc(OC)c3)o2)c1,3.71%,3.28%,3.64%,1.45%,2.34%,0.25%,2.95%,0.28%,-2.35%,0.26%
CCOc1nccc2c1nc(-c1nonc1N)n2CC,1.39%,3.3%,2.21%,4.09%,5.91%,8.5%,43.1%,3.1%,2.76%,2.91%
CN1CCN(C(=O)c2ccc(NC(=O)Nc3ccc(N(C)c4ccnc(Nc5ccc(CS(C)(=O)=O)cc5)n4)cc3)cc2)CC1,3.43%,1.06%,3.69%,1.76%,3.23%,1.26%,1.71%,1.71%,0.77%,2.82%
Nc1nccc(-c2c(-c3ccc(F)cc3)ncn2CCCN2CCOCC2)n1,4.5%,4.8%,4.86%,4.04%,4.99%,2.72%,3.95%,2.51%,5.13%,2.49%
NC(=O)c1sc(-n2cnc3ccccc32)cc1OCc1ccccc1Br,6.86%,5.8%,8.54%,3.41%,5.69%,3.61%,5.73%,3.19%,5.64%,2.06%
Cc1cc(-c2ccccn2)cc(C)c1/C=C/c1cncc(-c2nn[nH]n2)c1,12.2%,6.27%,12.1%,3.51%,5.76%,2.46%,5.89%,2%,2.53%,2.04%
Cc1ccc2c(-c3ccnc(Nc4ccc5c(c4)OCCO5)n3)c(-c3ccc(C(F)(F)F)cc3)nn2n1,2.37%,1.2%,2.26%,3.03%,3.63%,2.95%,2.42%,6.47%,6.18%,0.76%
Cc1ccc(Nc2ccnc(Nc3cccc(C(N)=O)c3)n2)cc1O,10.1%,-0.05%,9.43%,1.11%,3.77%,2.93%,7.68%,1.82%,2.66%,0.56%
CN(C)CCCn1c(-c2nonc2N)nc2cnccc21,5.95%,4.93%,7.35%,3.68%,4.99%,2.51%,5.66%,1.48%,3.97%,5.96%
CCn1c(-c2nonc2N)nc2ccc(F)cc21,5.33%,6.8%,6.49%,3.97%,14.5%,8.14%,41.4%,3.36%,6.51%,2.21%
